Reference: PubChem BioAssay (NCI)
The panel holds about 83,000 compounds, 20% with a hit somewhere; the sample as a whole holds those more often.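 Values shown are percent growth following 48 h exposure of cells in 96-well plates to a single concentration of compound; below 10 was considered active.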 Active and inactive are the calls of the source.

Legend:
Test in all cases: NCI-60 one-dose screen, 48 h (100 = growth as untreated, 0 = no growth, -100 = all killed)
Conditions in all cases: 10 µM
HCT-15 colon = tested on: HCT-15 colon
HT29 colon = tested on: HT29 colon
SNB-75 CNS = tested on: SNB-75 CNS
SNB-19 CNS = tested on: SNB-19 CNS
U251 CNS = tested on: U251 CNS
PC-3 prostate = tested on: PC-3 prostate
SK-MEL-5 melanoma = tested on: SK-MEL-5 melanoma
UACC-62 melanoma = tested on: UACC-62 melanoma
LOX IMVI melanoma = tested on: LOX IMVI melanoma
SK-MEL-28 melanoma = tested on: SK-MEL-28 melanoma

Measured: growth

Cc1ccc(/C(CS(=O)(=O)c2ccc(C)cc2)=N\O)cc1
inactive: HCT-15 colon 95.2% | HT29 colon 99.7% | SNB-75 CNS 87.8% | SNB-19 CNS 88% | U251 CNS 90.4% | PC-3 prostate 94.3% | SK-MEL-5 melanoma 98.9% | UACC-62 melanoma 87.3% | LOX IMVI melanoma 102% | SK-MEL-28 melanoma 103%

CN(C)CCCN1c2ccccc2Sc2ccc(C(F)(F)F)cc21
active: HT29 colon -8.15% | SNB-75 CNS -2.79% | SK-MEL-5 melanoma -95.4% | UACC-62 melanoma -52.6% | LOX IMVI melanoma -75.3% | SK-MEL-28 melanoma -64.1%
inactive: HCT-15 colon 17.3% | SNB-19 CNS 35.9% | U251 CNS 19.5% | PC-3 prostate 23.3%

CCOC(=O)c1c(Cl)c2c(n1Cc1cccc(OC)c1)-c1oncc1CC2
inactive: HCT-15 colon 30.8% | SNB-19 CNS 34% | U251 CNS 26% | PC-3 prostate 31.7% | SK-MEL-5 melanoma 20.9% | UACC-62 melanoma 33.6% | LOX IMVI melanoma 38.3% | SK-MEL-28 melanoma 34%
active: HT29 colon 7.37% | SNB-75 CNS -11.7%

O=C(Nc1cccc(C(F)(F)F)c1)C(Cl)Cl
inactive: HCT-15 colon 94% | HT29 colon 92.2% | SNB-75 CNS 91.3% | SNB-19 CNS 99% | U251 CNS 102% | PC-3 prostate 95.1% | SK-MEL-5 melanoma 103% | UACC-62 melanoma 105% | LOX IMVI melanoma 101% | SK-MEL-28 melanoma 104%

Nc1ccc(Sc2ccc3c4c2cccc4c(=O)n2c4ccccc4nc32)cc1
inactive: HCT-15 colon 40.5% | HT29 colon 66.7% | SNB-75 CNS 43.7% | SNB-19 CNS 46.3% | U251 CNS 39.9% | PC-3 prostate 50.4% | SK-MEL-5 melanoma 39.4% | UACC-62 melanoma 31.9% | LOX IMVI melanoma 29.2% | SK-MEL-28 melanoma 73.7%

Cn1cnc([N+](=O)[O-])c1Sc1nnc(-c2ccccc2)c(-c2ccccc2)n1
inactive: HCT-15 colon 56% | HT29 colon 74.8% | SNB-75 CNS 100% | SNB-19 CNS 109% | U251 CNS 77.7% | PC-3 prostate 95.5% | SK-MEL-5 melanoma 106% | UACC-62 melanoma 64.3% | LOX IMVI melanoma 67.8% | SK-MEL-28 melanoma 76%

COc1ccc(Nc2nc(NCc3ccccc3)c3ccccc3n2)cc1
inactive: HCT-15 colon 72.4% | HT29 colon 49% | SNB-19 CNS 14.4% | U251 CNS 32.9% | PC-3 prostate 57.3% | SK-MEL-5 melanoma 63.9% | UACC-62 melanoma 65.3% | LOX IMVI melanoma 46.8% | SK-MEL-28 melanoma 67.7%
active: SNB-75 CNS -33%

C=CCOc1ccc2c(c1)CC=C1[C@@H]2CC[C@]2(C)C(=O)/C(=N/O)C[C@@H]12
inactive: HCT-15 colon 15% | HT29 colon 26.8% | SNB-75 CNS 115% | SNB-19 CNS 104% | U251 CNS 89.5% | PC-3 prostate 87% | SK-MEL-5 melanoma 84.7% | UACC-62 melanoma 108% | LOX IMVI melanoma 66.9% | SK-MEL-28 melanoma 105%

FC(F)(F)c1ccc(-c2cnc(Cl)nc2NC2CCCCCC2)cc1
inactive: HCT-15 colon 75.7% | HT29 colon 19.1% | SNB-75 CNS 49.9% | SNB-19 CNS 31.2% | UACC-62 melanoma 16.2% | LOX IMVI melanoma 27.9% | SK-MEL-28 melanoma 37.6%
active: U251 CNS 5.17% | PC-3 prostate 1.08% | SK-MEL-5 melanoma -8.26%

Cn1c(N)c(N=Cc2ccccc2)c(=O)n(C)c1=O
inactive: HCT-15 colon 103% | HT29 colon 101% | SNB-75 CNS 91.4% | SNB-19 CNS 105% | U251 CNS 110% | PC-3 prostate 105% | SK-MEL-5 melanoma 108% | UACC-62 melanoma 115% | LOX IMVI melanoma 104% | SK-MEL-28 melanoma 110%

CCCCCCCCCCCCCC[n+]1ccccc1
active: HT29 colon -52.4% | SNB-75 CNS -39.5% | SNB-19 CNS -45.4% | U251 CNS -88.3% | PC-3 prostate -80.8% | SK-MEL-5 melanoma -95.3% | UACC-62 melanoma -81.1% | LOX IMVI melanoma -72.1% | SK-MEL-28 melanoma -23.5%
inactive: HCT-15 colon 34.5%

CCc1ccc(Nc2cc(C)nc3nc(C)nn23)cc1
active: HCT-15 colon -3.95% | HT29 colon -76.3% | U251 CNS -98.9% | PC-3 prostate 1.4% | SK-MEL-5 melanoma -97.8% | UACC-62 melanoma -99.1% | LOX IMVI melanoma -98.2% | SK-MEL-28 melanoma -98%
inactive: SNB-75 CNS 29.6% | SNB-19 CNS 15.4%

C[C@@H]1N=C(c2ccc(Br)cc2)Nc2nc3ccccn3c2C1=O
inactive: HCT-15 colon 30.7% | HT29 colon 17.5% | SNB-75 CNS 50.2% | SNB-19 CNS 82.6% | U251 CNS 54% | PC-3 prostate 63.2% | SK-MEL-5 melanoma 31.9% | UACC-62 melanoma 49.2% | LOX IMVI melanoma 52.4% | SK-MEL-28 melanoma 66.2%
